# Test results: PubChem BioAssay (Tox21)
# Several values for one entry are separate records, joined by “and”; a condition that tells them apart may be missing. Equal values may be shown once. Records with an inconclusive call do not appear. Entries that show only a call come without a potency. More than one record can exist for a structure, and the calls need not agree. Activity calls are given as the source filed them. The call rests on the fitted dose curve; in most records, active means well fitted cell-killing curve with a large enough effect in the repeat runs; inconclusive means weak or mixed curves, or effect the other way; inactive means flat fitted curve, though single readings scatter.
# Test: qHTS RealTime-Glo MT Cell Viability Assay in HEK293 cells - 32 hour (AID 1224868); further: nearly all actives have a fitted effect of over 50% in size; on activity change, negative = cytotoxic: top concentration of the series differs between compounds
# Details: RealTime-Glo luminescence; series mostly up to 76.8 µM; activity change, negative = cytotoxic: at the top concentration
# In short: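 Homogeneous bioluminescent viability format in HEK293 cells (600 cells/well). Following 5 h at 37 C/5% CO2, 23 nL compound was pintooled; the signal was measured repeatedly during 40 h incubation.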
# Potency means the concentration at half of the fitted maximal effect.
Compound,Potency,"activity change, negative = cytotoxic"
Cc1cc(NS(=O)(=O)c2ccc(N)cc2)no1,inactive,
O=C1N=C(O)CN1/N=C/c1ccc(-c2ccc([N+](=O)[O-])cc2)o1,,-0.459% [at 35.3 µM] (inactive)
Nc1cc(-c2ccncc2)c[nH]c1=O,inactive,
CC(C)(N=C=O)c1cccc(C(C)(C)N=C=O)c1,,1.77% (inactive)
CCCCC/C=C\C/C=C\CCCCCCCC(=O)OC,inactive,
CCCCCCCCCCCCN,inactive and 43.6 µM (active),
Oc1ccc(OCc2ccccc2)cc1,1.07 µM (active) and inactive,
CCC(=O)O,inactive,
CC1CC(OC(=O)c2ccccc2O)CC(C)(C)C1 (stereo unspecified),inactive,
CC1Cc2ccccc2N1NC(=O)c1ccc(Cl)c(S(N)(=O)=O)c1 (stereo unspecified),inactive,
O=[N+]([O-])C(CO)(CO)CO,,16% (inactive)
Nc1c(S(=O)(=O)O)cc(Br)c2c1C(=O)c1ccccc1C2=O,inactive,
Cc1cc(O)cc(C)c1Cl,inactive,
Cc1cc(Cc2ccc(N)c(C)c2)ccc1N,inactive,
C=C1CC[C@H](O)CC1=C/C=C1\CCC[C@]2(C)[C@@H]([C@H](C)/C=C/[C@H](C)C(C)C)CC[C@@H]12,48.5 µM (active) and 43.6 µM (active),
CC(C)n1c(/C=C/[C@@H](O)C[C@@H](O)CC(=O)O)c(-c2ccc(F)cc2)c2ccccc21,inactive,
CCCCCCCCCC(=O)O,inactive,
CN(C)c1ccc(C(=N)c2ccc(N(C)C)cc2)cc1,3.05 µM (active) and 2.97 µM (active),
CC(=O)CCc1ccccc1,inactive,
O=Nc1ccc(O)cc1,,0.361% (inactive)
CC1=C(CC(=O)O)c2cc(F)ccc2/C1=C\c1ccc(S(C)=O)cc1 (stereo unspecified),inactive,
